High-throughput results: PubChem BioAssay, several laboratories
MEKK3 PB1 HTS – raises or lowers MEK5 binding to the human MEKK3 PB1 domain | binding response (% of control), % at 10 µM | bead-based flow cytometry, Alexa488-MEK5 binding to MEKK3; actives lie on both sides; 0 = blocked by unlabeled MEK5, 100 = vehicle | 1.4% of 290,000 active | AID 1529 | Q99759;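 active means binding response more than 3 SD above or below the average of its plate-row segment, actives on both sides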;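 further: Alexa488 bead fluorescence after subtracting the streptavidin-only scavenger bead signal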
Target sequence (Q99759 whole entry, looked up, the tested form may be a part): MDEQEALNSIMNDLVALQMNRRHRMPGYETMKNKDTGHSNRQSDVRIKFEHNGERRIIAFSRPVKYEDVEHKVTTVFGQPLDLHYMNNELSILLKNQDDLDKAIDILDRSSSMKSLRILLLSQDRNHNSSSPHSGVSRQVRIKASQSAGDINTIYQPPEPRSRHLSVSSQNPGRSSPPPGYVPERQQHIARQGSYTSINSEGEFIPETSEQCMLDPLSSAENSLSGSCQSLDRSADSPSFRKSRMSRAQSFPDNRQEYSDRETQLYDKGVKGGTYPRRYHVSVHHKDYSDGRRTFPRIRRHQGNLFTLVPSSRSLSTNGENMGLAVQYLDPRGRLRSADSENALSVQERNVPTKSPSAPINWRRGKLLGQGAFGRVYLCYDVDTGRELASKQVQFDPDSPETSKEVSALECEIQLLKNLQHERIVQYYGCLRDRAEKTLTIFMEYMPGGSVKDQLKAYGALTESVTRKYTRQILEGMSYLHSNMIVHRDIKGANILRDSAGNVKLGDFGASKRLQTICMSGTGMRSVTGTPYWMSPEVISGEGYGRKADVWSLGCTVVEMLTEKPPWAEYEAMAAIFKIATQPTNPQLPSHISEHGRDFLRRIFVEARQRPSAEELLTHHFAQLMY
Arbovirus anti – antivirals against arbovirus infection; arbovirus infection cell-based antiviral screen; inhibition, % at 10 µM; 0.37% of 200,000 active; AID 1251; in the data active means inhibition above about 30%
MEKK2wt PB1 HTS – raises or lowers MEK5 binding to wildtype human MEKK2 PB1 domain; bead flow cytometry, Alexa488-MEK5 binding to MEKK2 WT; actives lie on both sides; binding response (% of control), % at 10 µM; AID 1531; Q9Y2U5; 1.1% of 290,000 active; in the data active means binding response below about 67% or above about 130%
MEKK2 mut-MEK5 – signal of MEK5 binding to mutant human MEKK2 PB1 domain; 0.35% of 290,000 active; percent response, % at 10 µM; bead flow cytometry, Alexa488-MEK5 binding to MEKK2 mutant; in the data active means percent response above about 24%, passing the limit was not always enough
Pf gametocyte – kills late stage P. falciparum gametocytes | P. falciparum stage V gametocytes, ATP luminescence, 24 h | inhibition, % at 10.9 µM | 0.065% of 150,000 active;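 active means inhibition above the mean plus 3 SD of compounds within the control limits, set per campaign, cut at about 38% in these data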;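 further: 0% = DMSO wells and 100% = medium only without gametocytes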
* marks the source's active call; other numbers are inactive results; / = no result given; [ ] = remark or other dose. An excerpt weighted towards active compounds, which were near 2.4% of everything screened.

SMILES | MEKK3 PB1 HTS | Arbovirus anti | MEKK2wt PB1 HTS | MEKK2 mut-MEK5 | Pf gametocyte
C=CCN(C(=O)c1csnn1)C(C(=O)NC1CCCC1)c1c(F)cccc1Cl (centres undefined) | 105 | / | 153* | 14 | /
CC(=O)c1ccc(N2CCN(S(=O)(=O)c3cc4c(cc3C)NC(=O)CO4)CC2)cc1 | 1.0*[inhibitor] | / | 0.0*[inhibitor] | -21 | /
Cc1ccccc1OCC(=O)NCCCNC(=O)c1ccccn1 | 102 | / | 102 | 3 | /
COc1ccc(OCC(=O)Nc2c(C(=O)N3CCC(N4CCCCC4)CC3)oc3ccccc23)cc1 | 97 | / | 106 | -1 | /
Cn1cc(/C=C2\SC(=S)N(NC(=O)c3ccccc3)C2=O)c2ccccc21 | 96 | -11 | 73 | -4 | -23
CCOc1cc(CNCCc2ccc(S(N)(=O)=O)cc2)ccc1OCc1ccccc1 | 83 | -40 | 126 | 1 | 4
CCCN1C(=O)/C(=C/c2ccc(C)s2)SC1=Nc1ccc(OC)cc1 | 102 | -11 | 100 | -3 | /
CCC(=O)N1N=C(c2cccs2)CC1c1ccco1 (centres undefined) | 103 | -5 | 13* | 1 | 9
COc1ccc(OC)c(NC(=S)N2CCC(C(O)(c3ccccc3)c3ccccc3)CC2)c1 | 96 | -7 | 93 | -6 | 57*
Oc1ccc(Br)cc1-c1cc(-c2ccc(Cl)cc2)n[nH]1 | 107 | 74* | 110 | 5 | /
CCC(Sc1nc2ccccc2o1)C(=O)O (centres undefined) | 104 | 5 | 102 | 3 | -16
COc1cccc2sc(N(CCCN(C)C)C(=O)c3ccc(S(=O)(=O)N4CCc5ccccc5C4)cc3)nc12 | 107 | / | 192* | 38* | /
Cc1ccc(C2C=C(c3ccccc3)Nc3ncnn32)cc1 (centres undefined) | 100 | / | 101 | 1 | 11
O=C(O)c1cc(C(=O)O)cc(-c2ccc(/C=c3/sc4nc5ccccc5n4c3=O)o2)c1 | 71*[inhibitor] | 21 | 61*[inhibitor] | -37 | /
CC(C)NC(=O)c1onc(CSc2nc3ccccc3[nH]2)c1C(=O)NC(C)C | 101 | / | 97 | -4 | -2
CCN(CC)C(=O)CSC1=N/C(=C/c2ccco2)C(=O)N1c1ccc(OC)c(Cl)c1 | 98 | 37* | 101 | 10 | 20
Cn1cc(C(=O)NCc2ccc(Cl)cc2)c(=O)c2cc(S(=O)(=O)N3CCOCC3)ccc21 | 100 | / | 100 | 6 | /
Cc1ccc(-n2nnnc2-c2ccccc2)cc1 | 96 | -12 | 96 | -2 | -4
Cc1ccc(CNC(=O)C2CCN(S(=O)(=O)N3CCCCC3)CC2)cc1 | 78 | 15 | 79 | -10 | 40*
O=C(CSc1ccc(-c2ccco2)nn1)NCc1ccc(F)cc1 | 112 | -9 | 100 | 0 | /
Cc1nn2c(Nc3ccccc3)c3c(nc2c1-c1ccccc1)CCC3 | 176* | -2 | 113 | 2 | -5
Nc1nc(N)c2cc(Sc3ccc4ccccc4c3)ccc2n1 | 99 | / | 157* | 26 | -1
O=C1CSC(=S)N1Cc1cccnc1 | 88 | -7 | -3.0* | 5 | /
NS(=O)(=O)OCCCc1ccccc1 | 102 | / | 107 | 0 | /
Cc1cnc(NC(=O)c2ccc(-c3nc4ccccc4s3)o2)s1 | 103 | 51* | 99 | 0 | /
SMILES | MEKK3 PB1 HTS | Arbovirus anti | MEKK2wt PB1 HTS | MEKK2 mut-MEK5 | Pf gametocyte
O=C(NCCc1ccccc1)C1CCN(C(=O)c2ccc([N+](=O)[O-])cc2)CC1 | 98 | 6 | 88 | -8 | -13
COc1ccccc1-c1cc(C(=O)N2CCc3ccccc3C2)c2ccccc2n1 | / | 42* | / | / | /
COc1ccc(C/C(C)=N\NC(=O)c2cn(C)c3ccccc23)cc1OC | 94 | / | 92 | -3 | -7
Cc1cc(C)nc(N/N=C/C2=C(O)CC(c3ccc(F)cc3)CC2=O)n1 (centres undefined) | 91 | / | 90 | -22 | -1
N#Cc1ccc(NC(=O)Nc2cccc(C#N)c2)cc1 | 106 | / | 107 | 6 | /
CN1C(=O)CSc2ccc(NC(=O)N3CCC(N4CCCCC4)CC3)cc21 | 102 | 8 | -1.0* | 15 | 2
CCOc1cc(C(C#N)N2CCOCC2)ccc1OC (centres undefined) | 96 | 4 | 98 | -5 | 9
COc1cc(/C=C/C(=O)Nc2ccc(N3CCCCC3)c(S(=O)(=O)Nc3ccccc3Cl)c2)cc(OC)c1OC | 110 | 18 | 32* | 26 | -29
Cc1c(NC(=O)c2ccccc2N)cccc1C(=O)O | 98 | 5 | 98 | 0 | /
Cc1nn(-c2cc(C(F)(F)F)ccc2Cl)c2nc(C(F)(F)F)[nH]c(=O)c12 | 77 | 42* | 71 | -8 | 12
